Reference: PubChem BioAssay (NCATS)

Assay: qHTS profiling of the MIPE4 collection as inhibitors of Plasmodium falciparum (DD2) proliferation (Rep 2) (AID 743346)
Conditions: P. falciparum Dd2 in erythrocytes, SYBR Green DNA, 72 h; at 28.5 µM unless noted
Outline: (§1)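 Parasite DNA was quantified by SYBR Green I fluorescence (ex 485, em 535 nm) after overnight lysis in saponin/Triton buffer at room temperature. Cultures at 0.3% parasitemia and 2.5% hematocrit were first exposed to compound for 72 h at 37 C; signals were normalised to artemisinin (0.29 uM) and vehicle wells.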
With `NC1=N[C@@]2(c3cc(NC(=O)c4ccc(F)cn4)ccc3F)COC[C@@H]2CS1` the parasite growth, % of control (lower = inhibition) was 26.1%.
`COc1ccc2cc(-c3nc(-c4ccc(S(C)=O)cc4)[nH]c3-c3ccncc3)ccc2c1` (stereo not given) showed a parasite growth, % of control (lower = inhibition) of 10.6%.
Work on `CO[C@H]1C[C@@H]2CC[C@@H](C)[C@@](O)(O2)C(=O)C(=O)N2CCCC[C@@H]2C(=O)O[C@H]([C@H](C)C[C@@H]2CC[C@H](OCCO)[C@H](OC)C2)CC(=O)[C@H](C)C=C(C)[C@@H](O)[C@@H](OC)C(=O)[C@H](C)C[C@H](C)C=CC=CC=C1C` yielded a parasite growth, % of control (lower = inhibition) of 8.53%.
For `NC1CCC(Nc2nc(Nc3ccc(C(=O)N4CCCCC4)cc3)c3ncn(-c4cccc(F)c4)c3n2)CC1` (stereo not given), the parasite growth, % of control (lower = inhibition) was 47.7%.
With `Cc1ccn(-c2ccc(-c3ncco3)cc2)c(=O)c1-c1ccc2nc(N)ncc2c1` the parasite growth, % of control (lower = inhibition) was 56.7%.
`N#Cc1ccc(NC(=O)Nc2ccccc2Br)c2n[nH]nc12` showed a parasite growth, % of control (lower = inhibition) of 21.8%.
Molecule `COc1ccc2cccc(CCNC(C)=O)c2c1` has a parasite growth, % of control (lower = inhibition) of 72.6%.
`COc1ccc(-c2coc3cc(O)ccc3c2=O)cc1` showed a parasite growth, % of control (lower = inhibition) of 96.3%.
`NC(=O)NN=Cc1ccc([N+](=O)[O-])o1` gave a parasite growth, % of control (lower = inhibition) of 14.3%.
Work on `CN(C)C1CCN(C(=O)c2ccc(NC(=O)Nc3nc(N4CCOCC4)nc(N4CCOCC4)n3)cc2)CC1` yielded a parasite growth, % of control (lower = inhibition) of 9.5%.
For `Cc1c[nH]c(C=C2C(=O)Nc3ccccc32)c1CCC(=O)O`, the parasite growth, % of control (lower = inhibition) was 29.1%.
`O=C(O)c1c(Cl)c(Cl)c(Cl)c(Cl)c1-c1c2cc(I)c(=O)c(I)c-2oc2c(I)c(O)c(I)cc12` gave a parasite growth, % of control (lower = inhibition) of 80.2%.

Assay: qHTS profiling of the MIPE4 collection as inhibitors of Plasmodium falciparum (HB3) proliferation (AID 743347);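 further: plate controls were DMSO vehicle wells for no effect and artemisinin wells for full effect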
Conditions: P. falciparum HB3 in erythrocytes, SYBR Green DNA, 72 h; at 28.5 µM unless noted
Outline: as §1
Molecule `Clc1ccc(CCC(Cn2ccnc2)Sc2c(Cl)cccc2Cl)cc1` (stereo not given) has a growth, % of control of 3.43%.
`C=C1C(=O)OC2C=C(C)CCC=C(C)CCC12` (stereo not given) gave a growth, % of control of 559%.
With `NC(=O)c1cnc(-c2ccc(C3(N)CCC3)cc2)c(-c2ccccc2)c1` the growth, % of control was 75.7%.
Work on `CC(=O)OC1C(C)OC(Oc2c(-c3ccc(O)cc3)oc3cc(O)cc(O)c3c2=O)C(O)C1OC(C)=O` (stereo not given) yielded a growth, % of control of 4.99%.
For `COC1CCC(N(C(=O)C2CCC(C)CC2)c2cc(C3=CCCCC3)sc2C(=O)O)CC1` (stereo not given), the growth, % of control was 22.9%.
Molecule `NC(=O)c1cccc2[nH]c(-c3ccc([C@H]4CCCN4)cc3F)nc12` has a growth, % of control of 2.5%.
`CC1(C)CCC(CN2CCN(c3ccc(C(=O)NS(=O)(=O)c4ccc(NCC5CCOCC5)c([N+](=O)[O-])c4)c(Oc4cnc5[nH]ccc5c4)c3)CC2)=C(c2ccc(Cl)cc2)C1` gave a growth, % of control of 6.5%.
With `CCC(CC)[C@H](NC(C)=O)[C@@H]1[C@H](O)[C@@H](C(=O)O)C[C@@H]1N=C(N)N` the growth, % of control was 97.8%.
Work on `O=C(O)C=Cc1ccc(O)c(O)c1` yielded a growth, % of control of 64.3%.
For `CO[C@H]1C=CC=C(C)C(=O)NC2=CC(=O)C(NCCN(C)C)=C(C[C@@H](C)C[C@H](OC)[C@@H](O)[C@@H](C)C=C(C)[C@@H]1OC(N)=O)C2=O`, the growth, % of control was 6.65%.
Molecule `C[N+](C)(C)CC(=O)O` has a growth, % of control of 85.2%.
Molecule `Cc1c(O)cccc1C(=O)N[C@@H](CSc1ccccc1)[C@H](O)CN1C[C@H]2CCCC[C@@H]2C[C@@H]1C(=O)NC(C)(C)C` has a growth, % of control of 15.7%.
Molecule `CN[C@@H](C)C(=O)N[C@H]1CN(C(=O)CC(C)C)CC[C@H]2CC[C@@H](C(=O)NC(c3ccccc3)c3ccccc3)N2C1=O` has a growth, % of control of 72.2%.
Molecule `CC(=NNC(=S)N1CCC1)c1ccccn1` has a growth, % of control of 6.19%.
For `NC(=O)[C@@H](CCC(F)(F)F)N(Cc1ccc(-c2ncon2)cc1F)S(=O)(=O)c1ccc(Cl)cc1`, the growth, % of control was 73.5%.
In the case of `O=c1cc(CN2CCOCC2)occ1OCCCCCSc1ccnc2cc(C(F)(F)F)ccc12`, the growth, % of control was 12.1%.
In the case of `CC=CCC(C)C(O)C1C(=O)NC(CC)C(=O)N(C)CC(=O)N(C)C(CC(C)C)C(=O)NC(C(C)C)C(=O)N(C)C(CC(C)C)C(=O)NC(C)C(=O)NC(C)C(=O)N(C)C(CC(C)C)C(=O)N(C)C(CC(C)C)C(=O)N(C)C(C(C)C)C(=O)N1C` (stereo not given), the growth, % of control was 4.04%.
`CC(C)=CC[C@@H](O)C1=CC(=O)c2c(O)ccc(O)c2C1=O` showed a growth, % of control of 2.71%.
For `O=c1cc(N2CCOCC2)oc2c(-c3cccc4c3sc3ccccc34)cccc12`, the growth, % of control was 7.93%.
Work on `NC1=N[C@@]2(c3cc(NC(=O)c4ccc(F)cn4)ccc3F)COC[C@@H]2CS1` yielded a growth, % of control of 20.1%.
`COc1ccc2cc(-c3nc(-c4ccc(S(C)=O)cc4)[nH]c3-c3ccncc3)ccc2c1` (stereo not given) gave a growth, % of control of 3.67%.
In the case of `O=C(O)[C@H]1O[C@H](Oc2cc3oc(-c4ccccc4)cc(=O)c3c(O)c2O)[C@H](O)[C@@H](O)[C@H]1O`, the growth, % of control was 96.3%.
Work on `CO[C@H]1C[C@@H]2CC[C@@H](C)[C@@](O)(O2)C(=O)C(=O)N2CCCC[C@@H]2C(=O)O[C@H]([C@H](C)C[C@@H]2CC[C@H](OCCO)[C@H](OC)C2)CC(=O)[C@H](C)C=C(C)[C@@H](O)[C@@H](OC)C(=O)[C@H](C)C[C@H](C)C=CC=CC=C1C` yielded a growth, % of control of 3.94%.
